# Laboratory results from PMC7862700, “An all-to-all approach to the identification of sequence-specific readers for epigenetic DNA modifications on cytosine”.
# Key:
# Assay in all cases: DAPPL (digital affinity profiling via proximity ligation, sequencing); 10 mM Tris-HCl pH 7.5, 50 mM NaCl, 1 mM DTT, 4% glycerol, room temperature, 30 min; GST-TFs on glutathione beads, 16-mer random dsDNA library, 0.1% formaldehyde crosslink after washing; high values mean tight binding
# Settings in all cases: protein: recombinant; tags: N-terminal GST; dsDNA, one strand shown
# FEV = target: T1, FEV (Homo sapiens, UniProt Q99581 1-238)
# T1 sequence: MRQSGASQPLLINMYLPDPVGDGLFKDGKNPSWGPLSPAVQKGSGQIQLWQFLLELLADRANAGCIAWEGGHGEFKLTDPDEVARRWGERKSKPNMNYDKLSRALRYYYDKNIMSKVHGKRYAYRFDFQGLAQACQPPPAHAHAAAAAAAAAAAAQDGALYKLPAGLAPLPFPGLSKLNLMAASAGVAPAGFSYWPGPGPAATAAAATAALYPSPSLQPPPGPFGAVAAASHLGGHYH
# In short: (§1)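 After expression in yeast as GST fusions, human transcription factors were bound to glutathione beads, DNA-barcoded and mixed with a tag-only sample. The pools were incubated with 200 nmole of a 16-mer random double-stranded DNA library in Tris/NaCl/DTT/glycerol buffer (30 min, room temperature), washed and crosslinked with 0.1% formaldehyde. Proximity ligation with BsaI/T4 ligase ran for 1 h at 37 °C, before PCR amplification and sequencing on an Illumina NextSeq500. Binding signal is a hexamer's read frequency for a factor divided by its frequency for the tag-only sample.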
# ETV5 = ETV5 (Homo sapiens, UniProt P41161 1-510)
# Chain of ETV5 (P41161 whole entry): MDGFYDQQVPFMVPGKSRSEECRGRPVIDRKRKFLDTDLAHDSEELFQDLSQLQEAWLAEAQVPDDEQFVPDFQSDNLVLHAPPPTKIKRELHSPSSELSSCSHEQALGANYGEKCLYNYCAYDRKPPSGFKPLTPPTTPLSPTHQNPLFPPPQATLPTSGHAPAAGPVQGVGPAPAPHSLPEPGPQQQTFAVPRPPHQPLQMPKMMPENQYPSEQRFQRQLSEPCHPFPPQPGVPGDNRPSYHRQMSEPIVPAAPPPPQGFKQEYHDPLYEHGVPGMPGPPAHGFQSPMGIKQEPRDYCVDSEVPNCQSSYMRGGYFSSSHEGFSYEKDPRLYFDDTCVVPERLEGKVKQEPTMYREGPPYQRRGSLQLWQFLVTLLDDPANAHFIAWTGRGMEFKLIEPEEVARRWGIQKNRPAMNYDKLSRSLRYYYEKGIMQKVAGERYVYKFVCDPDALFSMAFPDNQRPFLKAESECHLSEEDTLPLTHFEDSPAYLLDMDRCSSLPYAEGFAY
# In short: as §1
# SPIC = target: T2, SPIC (Homo sapiens, UniProt Q8N5J4 1-248)
# T2 sequence: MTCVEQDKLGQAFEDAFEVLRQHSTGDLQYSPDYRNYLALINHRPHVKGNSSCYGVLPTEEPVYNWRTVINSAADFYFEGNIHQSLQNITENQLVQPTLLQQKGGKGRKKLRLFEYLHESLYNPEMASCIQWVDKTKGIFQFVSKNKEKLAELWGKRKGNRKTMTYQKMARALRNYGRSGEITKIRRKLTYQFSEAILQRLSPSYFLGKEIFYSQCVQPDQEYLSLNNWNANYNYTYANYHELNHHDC
# In short: as §1
# ELF4 = ELF4 (Homo sapiens, UniProt Q99607 1-663)
# Chain of ELF4 (Q99607 whole entry): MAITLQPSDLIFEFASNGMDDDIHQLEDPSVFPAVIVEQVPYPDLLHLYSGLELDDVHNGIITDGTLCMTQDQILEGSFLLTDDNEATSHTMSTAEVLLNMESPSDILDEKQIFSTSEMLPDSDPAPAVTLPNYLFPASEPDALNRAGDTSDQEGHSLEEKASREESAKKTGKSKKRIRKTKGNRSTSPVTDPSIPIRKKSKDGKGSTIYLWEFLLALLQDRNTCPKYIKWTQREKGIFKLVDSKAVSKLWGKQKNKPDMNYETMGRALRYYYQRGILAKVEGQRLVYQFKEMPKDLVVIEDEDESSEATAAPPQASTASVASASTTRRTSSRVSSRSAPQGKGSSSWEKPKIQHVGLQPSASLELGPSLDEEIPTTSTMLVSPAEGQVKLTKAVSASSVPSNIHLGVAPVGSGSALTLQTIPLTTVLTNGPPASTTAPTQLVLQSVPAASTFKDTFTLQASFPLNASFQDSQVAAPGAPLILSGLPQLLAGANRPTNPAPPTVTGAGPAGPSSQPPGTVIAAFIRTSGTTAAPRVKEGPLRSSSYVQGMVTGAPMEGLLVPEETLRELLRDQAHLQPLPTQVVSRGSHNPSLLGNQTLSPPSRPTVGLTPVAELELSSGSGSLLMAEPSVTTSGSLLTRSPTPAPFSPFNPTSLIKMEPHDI
# In short: as §1
# ETV1 = ETV1 (Homo sapiens, UniProt P50549 1-477)
# Chain of ETV1 (P50549 whole entry): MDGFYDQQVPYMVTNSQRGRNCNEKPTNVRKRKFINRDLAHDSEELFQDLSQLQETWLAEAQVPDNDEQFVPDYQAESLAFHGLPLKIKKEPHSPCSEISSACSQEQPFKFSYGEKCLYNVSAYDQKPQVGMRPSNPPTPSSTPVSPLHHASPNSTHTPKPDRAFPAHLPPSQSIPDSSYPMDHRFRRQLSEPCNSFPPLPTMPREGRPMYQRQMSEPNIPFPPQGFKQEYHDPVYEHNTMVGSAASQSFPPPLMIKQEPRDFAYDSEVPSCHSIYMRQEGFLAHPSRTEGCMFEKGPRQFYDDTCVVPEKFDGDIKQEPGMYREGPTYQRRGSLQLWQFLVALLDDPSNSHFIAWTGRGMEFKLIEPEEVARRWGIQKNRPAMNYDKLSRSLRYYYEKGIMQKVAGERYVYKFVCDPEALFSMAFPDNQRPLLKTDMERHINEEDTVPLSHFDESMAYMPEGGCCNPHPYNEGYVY
# In short: as §1
# ETV3L = target: T3, ETV3L (Homo sapiens, UniProt Q6ZN32 1-361)
# T3 sequence: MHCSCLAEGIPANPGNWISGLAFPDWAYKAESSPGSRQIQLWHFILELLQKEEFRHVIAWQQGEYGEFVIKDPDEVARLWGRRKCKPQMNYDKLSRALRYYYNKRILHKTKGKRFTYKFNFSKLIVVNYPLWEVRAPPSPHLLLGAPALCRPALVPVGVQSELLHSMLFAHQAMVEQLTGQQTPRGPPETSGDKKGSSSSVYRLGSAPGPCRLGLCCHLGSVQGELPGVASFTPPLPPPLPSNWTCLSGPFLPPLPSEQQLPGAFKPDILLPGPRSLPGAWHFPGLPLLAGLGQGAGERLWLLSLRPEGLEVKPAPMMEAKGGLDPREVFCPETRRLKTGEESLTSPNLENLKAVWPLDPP
# In short: as §1
# ETS2 = target: T4, ETS2 (Homo sapiens, UniProt P15036 1-469)
# T4 sequence: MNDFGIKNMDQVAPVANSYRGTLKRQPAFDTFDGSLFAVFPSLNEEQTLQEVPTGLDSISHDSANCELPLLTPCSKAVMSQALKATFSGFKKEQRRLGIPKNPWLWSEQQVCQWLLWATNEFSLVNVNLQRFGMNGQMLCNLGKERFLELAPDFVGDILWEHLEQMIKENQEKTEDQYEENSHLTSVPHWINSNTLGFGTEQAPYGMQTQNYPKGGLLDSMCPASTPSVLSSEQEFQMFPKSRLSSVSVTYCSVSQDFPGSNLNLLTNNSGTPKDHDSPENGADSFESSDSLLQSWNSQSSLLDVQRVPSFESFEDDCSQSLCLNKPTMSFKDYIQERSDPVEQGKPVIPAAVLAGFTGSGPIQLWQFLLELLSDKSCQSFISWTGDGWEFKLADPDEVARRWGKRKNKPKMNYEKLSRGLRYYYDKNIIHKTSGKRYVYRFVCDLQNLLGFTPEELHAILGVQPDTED
# In short: as §1
# SPDEF = target: T5, SPDEF (Homo sapiens, UniProt O95238 1-335)
# T5 sequence: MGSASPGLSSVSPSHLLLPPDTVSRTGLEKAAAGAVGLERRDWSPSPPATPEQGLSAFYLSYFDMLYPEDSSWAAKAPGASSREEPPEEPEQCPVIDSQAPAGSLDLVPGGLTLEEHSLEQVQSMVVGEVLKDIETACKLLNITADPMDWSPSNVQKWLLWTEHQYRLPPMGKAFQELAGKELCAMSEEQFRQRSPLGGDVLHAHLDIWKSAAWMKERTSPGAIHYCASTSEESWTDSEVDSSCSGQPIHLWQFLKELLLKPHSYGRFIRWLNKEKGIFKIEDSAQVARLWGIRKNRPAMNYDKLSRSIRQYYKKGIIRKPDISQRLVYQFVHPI
# In short: as §1
# ETV3 = target: T6, ETV3 (Homo sapiens, UniProt P41162-2 1-143)
# T6 sequence: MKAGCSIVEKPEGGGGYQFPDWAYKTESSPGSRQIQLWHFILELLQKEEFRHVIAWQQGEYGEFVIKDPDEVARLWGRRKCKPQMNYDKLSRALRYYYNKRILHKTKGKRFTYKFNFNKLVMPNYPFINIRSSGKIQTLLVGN
# In short: as §1
# ETV6 = ETV6 (Homo sapiens, UniProt P41212 1-452)
# Chain of ETV6 (P41212 whole entry): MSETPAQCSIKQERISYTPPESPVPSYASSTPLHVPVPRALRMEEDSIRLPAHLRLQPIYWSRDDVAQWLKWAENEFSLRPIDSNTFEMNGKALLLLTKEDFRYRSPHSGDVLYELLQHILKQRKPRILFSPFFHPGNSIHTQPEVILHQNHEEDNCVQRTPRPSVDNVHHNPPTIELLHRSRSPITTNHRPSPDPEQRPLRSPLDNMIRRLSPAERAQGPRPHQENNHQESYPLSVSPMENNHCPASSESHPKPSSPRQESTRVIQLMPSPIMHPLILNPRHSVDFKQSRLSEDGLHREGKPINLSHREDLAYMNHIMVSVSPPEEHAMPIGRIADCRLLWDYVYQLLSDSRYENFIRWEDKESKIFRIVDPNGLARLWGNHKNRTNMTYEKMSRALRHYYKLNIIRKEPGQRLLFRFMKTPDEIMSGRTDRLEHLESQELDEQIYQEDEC
# In short: as §1
sequence,measurement,setting,value
CGGAAC,binding signal,FEV,"1.16 fold enrichment (6-mer frequency, TF over GST control)"
same,binding signal,ETV5,"1.29 fold enrichment (6-mer frequency, TF over GST control)"
same,binding signal,SPIC,"1.09 fold enrichment (6-mer frequency, TF over GST control)"
same,binding signal,ELF4,"1.04 fold enrichment (6-mer frequency, TF over GST control)"
same,binding signal,ETV1,"1.23 fold enrichment (6-mer frequency, TF over GST control)"
same,binding signal,ETV3L,"1.11 fold enrichment (6-mer frequency, TF over GST control)"
same,binding signal,ETS2,"1.18 fold enrichment (6-mer frequency, TF over GST control)"
same,binding signal,SPDEF,"1.32 fold enrichment (6-mer frequency, TF over GST control)"
same,binding signal,ETV3,"1.31 fold enrichment (6-mer frequency, TF over GST control)"
same,binding signal,ETV6,"1.12 fold enrichment (6-mer frequency, TF over GST control)"
